CHT allo act – human CHT allosteric activation | CHT-expressing cells, membrane potential dye, choline EC20; active compounds read high; LV-AA mutant CHT in HEK293 cells | B-score at 10 µM | hit rate 0.49% among 310,000 | AID 488977;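 active = initial fluorescence not abnormally high and integrated response B-score, plate-corrected, over 3 SD above library mean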
Target sequence (Q9GZV3 whole entry, looked up): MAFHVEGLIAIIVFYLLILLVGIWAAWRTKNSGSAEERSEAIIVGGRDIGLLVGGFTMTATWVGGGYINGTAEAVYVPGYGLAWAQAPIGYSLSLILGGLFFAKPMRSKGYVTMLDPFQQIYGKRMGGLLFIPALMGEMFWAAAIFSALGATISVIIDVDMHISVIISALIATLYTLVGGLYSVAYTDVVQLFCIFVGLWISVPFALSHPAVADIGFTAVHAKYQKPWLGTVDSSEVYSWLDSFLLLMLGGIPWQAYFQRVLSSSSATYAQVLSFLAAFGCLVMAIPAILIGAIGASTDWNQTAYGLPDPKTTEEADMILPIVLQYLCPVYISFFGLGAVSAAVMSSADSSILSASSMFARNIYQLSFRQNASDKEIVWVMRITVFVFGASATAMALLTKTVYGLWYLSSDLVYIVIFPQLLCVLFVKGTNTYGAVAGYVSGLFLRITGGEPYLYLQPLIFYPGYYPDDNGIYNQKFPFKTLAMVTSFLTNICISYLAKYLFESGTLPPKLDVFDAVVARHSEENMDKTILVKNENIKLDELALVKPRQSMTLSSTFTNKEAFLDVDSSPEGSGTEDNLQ
IDE cell inh – inhibitors of human insulin-degrading enzyme in cells. P14735. HEK cells, FAbetaB cleavage, fluorescence polarization. inhibition, % at 5.59 µM. hit rate 0.41% among 320,000. AID 434962;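 active = percent inhibition above the average of all tested compounds plus 3 SD, set per screening campaign, cut at about 16% in these data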;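 note: IDE supplied by intact live HEK cells; FP after avidin binding of uncleaved biotin substrate so inhibition keeps polarization high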
IDE act – activators of human insulin-degrading enzyme in cells; activation, % at 5.96 µM; hit rate 0.073% among 340,000; HEK cells, FAbeta-B cleavage, fluorescence polarization; 0% vehicle, 100% cell-free pure enzyme wells;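 active = activation above the mean of all tested compounds plus 3 SD, set per screening campaign, cut at about 17% in these data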
CHT inh – inhibits the human high affinity choline transporter; B-score at 10 µM; CHT-expressing cells, membrane potential dye, choline response; active compounds read low; hit rate 0.86% among 310,000;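 active = B-score over 3 SD under the library average, and starting fluorescence ratio not unusually high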;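 note: choline stimulus applied at its EC90 after an EC20 pre-addition; B-score computed on integrated fluorescence ratio after choline addition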
TMEM16A act – activates or potentiates the mouse TMEM16A chloride channel. Q8BHY3. HEK293 TMEM16A/YFP-H148Q/I152L, iodide quench fluorescence; active compounds read low. B-score at 10 µM. hit rate 0.3% among 340,000. AID 623877;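 active = fluorescence-ratio B-score plate-corrected deviation score at least 3 library SD below zero, with starting fluorescence score within 5 deviations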;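 note: channel opened by trigger with iodide after compound preincubation; score built on the fluorescence ratio of max minus min over baseline; more negative score means more quench and so TMEM16A activation or potentiation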
ANO1 block – blocks the mouse calcium-activated chloride channel TMEM16A. Q8BHY3. HEK293 TMEM16A/YFP iodide influx fluorescence, ionomycin. normalized B-score (activity score, 25-100; higher = stronger inhibition) at 10 µM. hit rate 1.2% among 310,000. AID 588511;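 active = ratio plate-corrected score three or more library SD toward inhibition, starting fluorescence score within five deviations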;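 note: score derived from kinetic fluorescence span divided by baseline fluorescence per well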
TMEM16A reconf – reconfirmed blocker of mouse TMEM16A calcium-activated chloride channel; shares compounds with ANO1 block; HEK293 TMEM16A/YFP-H148Q, iodide quench fluorescence; ionomycin added to raise cell calcium; inhibition, % at 10 µM; hit rate 39% among 2,300; AID 652189;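 active = mean duplicate percent inhibition, scaled so buffer wells are 0 and the reference blocker 100, over three buffer SD above buffer mean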
TMEM16A Ca cntr – alters calcium mobilization in TMEM16A HEK293 cells, counter-screen | shares compounds with ANO1 block | TMEM16A/YFP HEK293, Fluo4 calcium mobilization | calcium response (% of ionomycin), % at 10 µM | hit rate 2% among 2,300 | AID 652231;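 active = duplicate-averaged calcium signal over 20% of the ionomycin maximum, relative to buffer baseline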;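 note: each well's signal is peak minus trough fluorescence divided by its pre-addition baseline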
YFP-HEK293 quench – parental YFP-HEK293 iodide quench counter-screen activity; shares compounds with ANO1 block; ionomycin; YFP ratio F(max-min)/F0 at 10 µM; 2,300 tested, under 10 active;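 active = yellow fluorescent protein signal ratio exceeding the buffer control mean by over 5 SD of those controls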;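 note: ratio is mean of duplicate wells from kinetic YFP trace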
ClC-1 inh – selectivity of TMEM16A inhibitors: inhibition of rat ClC-1 chloride channel | CHO ClC-1-YFP, iodide influx fluorescence quench; iodide control reads 0, buffer control 100 | ratio percent, % at 10 µM | shares compounds with ANO1 block | AID 652236 | 2,300 tested, under 10 active;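 active = duplicate-mean ratio percent above the mean of iodide-only control wells, which defines zero, plus 5 of their SD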;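 note: higher percent means stronger block of ClC-1 iodide influx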
A number is an active result; – = inactive; · = no result given. A selection: hits, their analogues and other compounds. The true share with any hit is near 2.7%.

SMILES	CHT allo act	IDE cell inh	IDE act	CHT inh	TMEM16A act	ANO1 block	TMEM16A reconf	TMEM16A Ca cntr	YFP-HEK293 quench	ClC-1 inh
Cc1ccc(S(=O)(=O)NCC(=O)OCC(=O)N2C(C)CCCC2C)cc1 (centres undefined)	·	–	–	·	–	·	·	·	·	·
COc1ccccc1-c1nnc(SCC(=O)Nc2nc(-c3ccccc3)cs2)n1C	–	–	–	–	–	100	18%	–	–	–
COc1cc(OC)c(NC(=S)Nc2cc(Cl)cc(Cl)c2)cc1Cl	–	–	–	–	–	100	18%	–	–	–
Cc1cc(C)c(NC(=O)CN2CCN(C)CC2)c(C)c1	–	–	–	–	–	–	·	·	·	·
Cc1ccc(Nc2c(O)nc[nH]c2=O)cc1	·	·	–	·	–	·	·	·	·	·
CCN(C(=O)C(=O)c1c[nH]c2ccccc12)c1ccccc1	–	–	–	–	–	–	·	·	·	·
COc1ccccc1NC(=O)CCC(=O)OCC(=O)c1ccc(C)c([N+](=O)[O-])c1	–	–	–	–	–	–	·	·	·	·
CCOc1ccc(OCc2ccc(C(=O)OCc3ccccn3)o2)cc1	–	–	–	–	–	100	–	–	–	–
COc1ccccc1NS(=O)(=O)c1cccc(C(=O)NCC(c2ccco2)N2CCCC2)c1 (centres undefined)	·	–	–	·	–	·	·	·	·	·
COc1ccc(-c2cc(C(F)(F)F)nc(SCCC(=O)N3CCCC3)n2)cc1	–	–	–	–	–	100	–	–	–	–
COc1ccc(-n2nnnc2SC(C)C(=O)NC2CCCC2)cc1 (centres undefined)	·	–	–	·	–	·	·	·	·	·
Cc1cc(C(=O)OCC(=O)N(C)c2ccccc2)c(C)o1	·	–	–	·	–	·	·	·	·	·
COc1ccc(NS(=O)(=O)c2ccc(OC)c(N(C)S(=O)(=O)c3ccc(Cl)cc3)c2)cc1	–	–	–	–	–	100	–	–	–	–
COC(=O)c1ccc(COc2cccc3c2CCN(Cc2cccc(C)c2)C3=O)o1	–	–	–	–	–	25	19%	–	–	–
Cc1cccc(CNS(=O)(=O)c2csc(C(N)=O)c2)c1	–	–	–	–	–	–	·	·	·	·
O=C(CCCC(=O)N(CC(=O)NC1CCCCC1)c1ccccc1F)Nc1ccccn1	–	–	–	–	–	–	·	·	·	·
Cc1ccc(C)c(S(=O)(=O)NC(C)C(=O)NCc2ccccn2)c1 (centres undefined)	–	–	–	–	–	–	·	·	·	·
COCC(=O)NC1CCN(S(=O)(=O)c2ccc(C(=O)O)cc2)CC1	–	–	–	–	–	–	·	·	·	·
CC(C)(C)c1ccc(Oc2ccc(NC(=O)c3ccco3)cn2)cc1	–	–	–	–	–	100	20%	–	–	–
COc1ccc(N2C(=O)C3CCCN3C2c2cccc(OC)c2OC)cc1 (centres undefined)	–	–	–	–	–	25	–	–	–	–
COc1ccc(Cl)cc1C(=O)CSc1nnnn1C1CCCCC1	–	–	–	–	–	100	–	–	–	–
CC(NC(=O)C1CCC(CNS(=O)(=O)c2ccccc2)CC1)c1ccccc1 (centres undefined)	–	–	–	–	–	–	·	·	·	·
CCCCN(C(=O)c1ccc(-n2nc(C)cc2C)cc1)c1c(N)n(CCC)c(=O)[nH]c1=O	·	·	–	·	–	·	·	·	·	·
CC1CCC(C(C)C)C(OC(=O)CSc2nccc(=O)[nH]2)C1 (centres undefined)	–	–	–	–	–	–	·	·	·	·
COc1cc(C(=O)Oc2cccc(Nc3ncnc4ccccc34)c2)cc(OC)c1OC	–	–	–	–	–	100	21.5%	–	–	–
SMILES	CHT allo act	IDE cell inh	IDE act	CHT inh	TMEM16A act	ANO1 block	TMEM16A reconf	TMEM16A Ca cntr	YFP-HEK293 quench	ClC-1 inh
N#CC(C#N)=C1C=CC=CN1/C(=C\c1ccccc1)C(=O)c1cccs1	–	–	–	–	–	–	·	·	·	·
CC(C)c1nnc(SCC(=O)N2CCN(C(=O)c3ccco3)CC2)n1N	–	–	–	–	–	–	·	·	·	·
O=C(C[n+]1cccc2ccccc21)c1ccccc1	–	–	–	–	–	–	·	·	·	·
CC1=CC(C)(C)N(S(=O)(=O)c2ccc(C)cc2)c2cc(C)ccc21	–	–	–	–	–	25	–	–	–	–
O=C(C1CCC1)N1CCc2cc(S(=O)(=O)N3CCN(c4ccccn4)CC3)ccc21	–	–	–	–	–	–	–	–	–	–
O=C(NCCN1CCOCC1)C1CC(=O)N(c2cccc(C(F)(F)F)c2)C1 (centres undefined)	·	·	–	·	–	·	·	·	·	·
CCN1C(=O)C(CC(=O)Nc2ccc(F)cc2)N(CCc2ccc(OC)cc2)C1=S (centres undefined)	–	–	–	–	–	25	–	–	–	–
CC12CC(c3ccccc3O1)N(C(=O)c1ccco1)C(=S)N2c1ccc(F)cc1 (centres undefined)	–	–	–	–	–	–	–	–	–	–
CN1C/C(=C/c2ccccc2[N+](=O)[O-])C(=O)/C(=C\c2ccccc2[N+](=O)[O-])C1	·	·	–	·	–	·	·	·	·	·
COc1ccc(NC(=S)NC(NC(=O)c2cccc(C)c2)C(Cl)(Cl)Cl)c([N+](=O)[O-])c1 (centres undefined)	–	–	–	–	–	–	·	·	·	·
CCN(CC1COc2ccccc2O1)C(=S)NC1CC2CCC1C2 (centres undefined)	–	–	–	–	–	100	–	–	–	–
CC(C)(C)c1ccc(-c2noc(CCC(=O)Nc3cccnc3)n2)cc1	–	–	–	–	–	100	18.0%	–	–	–
CC(C)CN(C(=O)CSc1n[nH]c(-c2cccs2)n1)C1CCS(=O)(=O)C1 (centres undefined)	·	–	–	·	–	·	·	·	·	·
COc1cc(C(=O)N2CCN(S(=O)(=O)c3ccc(C)cc3C)CC2)ccc1OCC(=O)N1CCOCC1	·	–	–	·	–	·	·	·	·	·
CCOc1ccc2c(c1)C(C)=CC(C)(C)N2S(=O)(=O)c1ccc(C)cc1	·	·	–	·	–	·	·	·	·	·
COc1ccccc1-c1noc(CCC(=O)Nc2cccc(C(F)(F)F)c2)n1	–	–	–	–	–	100	–	–	–	–
CNC(=S)N(Cc1ccc(OC)cc1)C1CC(=O)N(c2ccc(Cl)cc2)C1=O (centres undefined)	–	–	–	–	–	–	28.5%	–	–	–
COc1ccc(-c2csc(NC(=O)Cc3ccccc3F)n2)cc1OC	–	–	–	–	–	100	–	–	–	–
O=C(CCC(=O)OCC(=O)c1ccc(F)cc1)NC1CCCCC1	–	–	–	–	–	25	–	–	–	–

High-throughput results as filed in PubChem.
